The sample as a whole holds a higher share of hits than the screen did.
NOMO-1 viab – NOMO-1 AML cell viability reduction, primary screen, STK33 inhibitor project, CellTiter-Glo luminescence | hit rate 7.5% among 37,000 | inhibition, % (test concentration not listed) | NOMO-1 AML viability, 72 h; in the data active = inhibition above about 80%
STK33 inh – STK33 kinase inhibitors, primary screen, biochemical, luminescence, ADP-Glo, MBP substrate. Serine/threonine-protein kinase 33 (Homo sapiens), Q9BYT3. inhibition, % at 12.5 µM. hit rate 0.44% among 27,000; in the data active = inhibition above about 20%
Target sequence (Q9BYT3 whole entry, looked up): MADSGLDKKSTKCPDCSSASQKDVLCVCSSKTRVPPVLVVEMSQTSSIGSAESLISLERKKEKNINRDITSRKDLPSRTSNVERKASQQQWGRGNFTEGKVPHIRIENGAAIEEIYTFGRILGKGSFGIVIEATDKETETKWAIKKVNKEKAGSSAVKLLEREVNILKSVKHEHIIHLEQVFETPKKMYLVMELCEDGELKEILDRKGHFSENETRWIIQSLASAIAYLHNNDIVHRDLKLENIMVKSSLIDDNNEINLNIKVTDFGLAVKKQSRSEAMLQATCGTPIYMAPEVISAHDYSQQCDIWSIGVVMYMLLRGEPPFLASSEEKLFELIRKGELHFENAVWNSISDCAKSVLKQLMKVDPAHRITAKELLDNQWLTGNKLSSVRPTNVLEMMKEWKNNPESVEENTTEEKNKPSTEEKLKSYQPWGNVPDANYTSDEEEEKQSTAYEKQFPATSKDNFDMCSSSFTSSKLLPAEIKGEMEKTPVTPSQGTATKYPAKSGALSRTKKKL
PD-1 reversal – activators reversing PD-1 mediated T-cell inhibition, primary screen, luminescence, primary human CD4 T cells, PD-L1 beads | CellTiter-Glo 96 h | activation, % (test concentration not listed) | 29,000 tested, under 10 active; call rule not given here;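 note: 0% = median vehicle wells and 100% = positive control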
* hit, by the source's call; x = not tested or not shown.

SMILES | NOMO-1 viab | STK33 inh | PD-1 reversal
CO[C@@H]1[C@H](O)[C@@H](O[C@@H]2C[C@H]3CC[C@@H]4C(CC[C@]5(C)[C@@H](C6=CC(=O)OC6)CC[C@]45O)[C@@]3(C)[C@H](O)C2)O[C@H](C)[C@@H]1O[C@@H]1O[C@H](CO)[C@@H](O)[C@H](O)[C@H]1O (stereo partly specified) | 120* | -6 | -16
O=C1c2ccccc2-c2cccc3cccc1c23 | 8 | 76* | x
CC(C)N(C(=O)SCC(Cl)=C(Cl)Cl)C(C)C | 10 | -3 | x
C=CCC1(C(C)CCC)C(=O)NC(=S)NC1=O (stereo unspecified) | 18 | 1 | x
O=C(/C=C/c1ccccc1)OCC1OC(OC2OC=CC3C(O)C4OC4(CO)C23)C(O)C(O)C1O (stereo unspecified) | 1 | 0 | 1
O=C(CC[N+](=O)[O-])OC[C@H]1O[C@@H](O)[C@H](OC(=O)CC[N+](=O)[O-])[C@@H](OC(=O)CC[N+](=O)[O-])[C@@H]1OC(=O)CC[N+](=O)[O-] | 106* | 2 | x
COc1cc(C2=NC(O)C(=O)Nc3ccc(Cl)cc32)ccc1O (stereo unspecified) | 3 | 2 | 4
C[CH2][Hg][S]c1ccccc1C(=O)O | 111* | 3 | x
C[C@H](CO)N1C[C@H](C)[C@@H](CN(C)C(=O)Oc2cccc3ccccc23)OCc2cnnn2CCCC1=O | x | 2 | x
c1cncc([C@H]2CCCCN2)c1 | -5 | -2 | x
CC(C)C12CN3CCN(CC(C3)/C1=N/N)C2 | -10 | 2 | 7
COC1=CC(=O)O[C@@H](CCc2ccccc2)C1 | 12 | -3 | 0
COC(=O)[C@@]1(O)C[C@@H]2O[C@@]1(C)n1c3ccccc3c3c4c(c5c6ccccc6n2c5c31)C(=O)NC4 | 124* | 108* | 6
CC(C)(CN)CNc1ccc([N+](=O)[O-])c2cccnc12 | 73 | 1 | x
O=C(O)c1nn(Cc2ccc(Cl)c(Cl)c2)c2ccccc12 | 2 | 1 | x
CCN1C[C@]2(COC)[C@H](O)C[C@H](OC)[C@@]34[C@@H]5C[C@]6(O)[C@H](OC(=O)c7ccccc7)[C@@H]5[C@@](OC(C)=O)(C([C@H](OC)[C@H]23)[C@@H]14)[C@@H](O)[C@@H]6OC | 29 | -1 | 4
COC[C@H]([C@@H](O)[C@@H](O)C(=O)NCC[C@@H](C)c1nc(/C=C/C[C@H]2OC3(C[C@H](O)[C@H]2C)OC([C@@H](C[C@@H](O)[C@@H](C)[C@@H](O)[C@@H](C)/C=C(C)/C(C)=C/C=C/C(C)=C\C#N)OC)[C@@H](OP(=O)(O)O)C3(C)C)co1)N(C)C (stereo partly specified) | 139* | 2 | -42
C/C=C(/C)C(=O)OC1CCN2CC=C(COC(=O)C(O)(C(C)O)C(C)(C)O)C12 (stereo unspecified) | 4 | -1 | 4
COc1ccccc1OCCCn1cc(C(=O)c2ccccc2)c2ccccc21 | 0 | 3 | x
CC1(C)CCC[C@]2(C)c3cc(O)c(O)cc3C(=O)CC12 (stereo partly specified) | x | 0 | x
CC1=CC2OC3[C@H](O)C[C@@](C)([C@]34CO4)[C@@]2(CO)[C@H](O)C1=O (stereo partly specified) | 123* | -4 | -8
COc1cc(C(=O)O[C@H]2[C@@H]3C=CO[C@@H](O[C@@H]4O[C@H](CO)[C@@H](O)[C@H](O)[C@H]4O)[C@@H]3[C@@]3(CO)O[C@@H]23)ccc1O | -14 | 3 | 3

From PubChem
